Measurements published in PubChem BioAssay (NCATS).
Results filed as inconclusive are left out. Activity calls are given as the source filed them. Calls come from the whole dose curve; as a rule, active = well fitted cell-killing curve with a large enough effect; inconclusive = small, poorly fitted or top-dose-only effect, or effect the other way; inactive = flat fitted curve, though single readings scatter.

System: SKOV3
Experiment: Primary qHTS to identify gynecologic anti-cancer compounds using libraries of approved drugs and bioactive compounds (AID 1345084); note: nearly all actives have a fitted effect of over 55% in size
Settings: Gynecologic cancer cell panel viability, ATPlite luminescence, 48 h; series mostly up to 57.5 µM; activity change, negative = cytotoxicity: at the top concentration
Outline: (§1)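 In this quantitative HTS, cell killing is estimated from loss of ATP-dependent luciferase light. Cells see five compound concentrations over a 48 h exposure.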
% is set by controls: 0 for no effect and ±100 for the full control effect; potency is the fitted concentration of half-maximal effect.

| Compound | Potency | activity change, negative = cytotoxicity |
| --- | --- | --- |
| CN(CC1COCCO1)S(=O)(=O)Nc1ccc2ccc3ncc(-c4cnn(C)c4)cc3c(=O)c2c1 (configuration not stated) | 15.8 µM (active) | – |
| C[C@@H]1C[C@H](C)CN(CCC(=O)Nc2ccc(Br)cc2)C1 | – | -0.883% (inactive) |
| O=C(Nc1ccnc(NC(=O)C2CC2)c1)c1c(Cl)cccc1Cl | – | 2.1% (inactive) |
| Nc1nccc(-c2c(-c3ccc(F)cc3)ncn2C2CCCCC2)n1 | – | -9.92% (inactive) |
| Oc1ccc(-c2cnc3ccc(NCc4ccco4)nn23)cc1 | 14.1 µM (active) | – |
| CC12CCC(OC3OC(CO)C(O)C(O)C3OC3OC(CO)C(O)C(O)C3O)CC1CCC1C2CCC2(C)/C(=C3/COC(=O)C3)CCC12O (configuration not stated) | – | -0.854% [at 25.3 µM] (inactive) |
| COc1ccc(-c2ccccc2)cc1NS(=O)(=O)c1cc(Cl)cc(Cl)c1O | – | -28.6% [at 25.3 µM] (inactive) |
| COc1ccc(-c2cc3onc(-c4ccncc4)c3c(=O)n2C)cc1 | 1.78 µM (active) | – |
| CC(C)n1cnc2c(-c3cnc(N)nc3)nc(N3CCOCC3)nc21 | 1.26 µM (active) | – |
| CCC1C(=O)N(C)c2cnc(Nc3ccc(C(=O)NC4CCN(C)CC4)cc3OC)nc2N1C1CCCC1 (configuration not stated) | 6.31 µM (active) | – |
| C/C=C(/C)C(=O)OC1CC(C)(C)CC2C3=CCC4C5(C)CCC(O[C@@H]6O[C@H](C(=O)O)[C@@H](O)[C@H](O)[C@H]6O[C@@H]6O[C@H](CO)[C@H](O)[C@H](O[C@@H]7OC[C@H](O)[C@H](O)[C@H]7O[C@@H]7O[C@H](CO)[C@@H](O)[C@H](O)[C@H]7O)[C@H]6O)C(C)(C)C5CCC4(C)C3(C)C(O)C(O)C12CO (some centres not stated) | – | -5.71% [at 6.55 µM] (inactive) |
| NCC1CCN(c2nccc(-c3ccc4ccccc4c3)n2)CC1 | 22.4 µM (active) | – |
| CCCCNc1ncc(C(=O)NCc2ccc(-n3ccnc3)cc2)c(NC2CCC(O)CC2)n1 (configuration not stated) | – | -14.8% (inactive) |
| COc1cc(O)c2c(c1)C1OC1C[C@H](O)[C@H](O)C(=O)/C=C\C[C@H](C)OC2=O (some centres not stated) | – | -29.2% (inactive) |
| COc1cc2c(Nc3cc(F)c(Cl)c(Cl)c3)ncnc2cc1OCC1CCCN(C)CCC1 | 17.8 µM (active) | – |
| C=C(C)C(=O)O[C@H]1[C@H]2C(=C)C(=O)O[C@@H]2C[C@@H](C)[C@@H]2O[C@@H]2C(=O)[C@](C)(O)[C@@H]1OC(=O)C(=C)C | 10 µM (active) | – |
| C=C[C@@]12COC(=O)C(=C)[C@@H]1[C@@H](O)[C@H](C(=C)C(=O)OC)[C@@H](O)C2 | – | -32.8% [at 38.5 µM] (inactive) |
| NCCOc1cc(C(=O)Nc2cc(OCCN)c3ccccc3n2)nc(C(=O)Nc2cc(OCCN)c3ccccc3n2)c1 | 8.91 µM (active) | – |
| COc1c(C)cnc(Cn2cc(C#CCC(C)(C)O)c3c(Cl)nc(N)nc32)c1C | 0.251 µM (active) | – |
| CC(=O)O[C@H]1[C@H](O)C[C@@]2(C)C(CC[C@]3(C)C2CC=C2C4CC(C)(C)CC[C@]4(C(=O)O)CC[C@]23C)C1(C)C (some centres not stated) | 11.2 µM (active) | – |
| COC1C(O)C(OC2CCC3(C)C(CCC45CCC6C7(COC(=O)C7)OC4(O)C6(C)CCC35)C2)OC(C)C1OC1OC(CO)C(OC2OC(CO)C(O)C(O)C2O)C(O)C1O (configuration not stated) | – | -3.24% [at 11.6 µM] (inactive) |
| C=C1CC[C@@H]2[C@](C)(CO)[C@H](O)CC[C@@]2(C)[C@@H]1CC(=O)C1=CCOC1=O | – | 0% [at 38.5 µM] (inactive) |
| C=C[C@@]1(C)CCC2C(=CCC3[C@]2(C)CCC[C@@]3(C)C(=O)O)C1 (some centres not stated) | – | 0% (inactive) |
| Cc1cc(C(=O)Nc2cc(Oc3ccc4nc(NC(=O)C5CC5)cn4n3)ccc2C)n(C)n1 | 10 µM (active) | – |
| Cc1[nH]c(/C=C2\C(=O)Nc3ccc(S(=O)(=O)N(C)c4cccc(Cl)c4)cc32)c(C)c1C(=O)N1CCN(C)CC1 | – | -11.4% (inactive) |
| CC1CCC/C=C/C(=O)c2c(O)cc(O)cc2CC(=O)O1 (configuration not stated) | 22.4 µM (active) | – |
| C=C(C)C(=O)OC1CC2(C)OC(=CC2=O)C(=C)CC2OC(=O)C(=C)C12 (configuration not stated) | 10 µM (active) | – |
| C=C1CC[C@@H]2[C@](C)(CO)[C@H](O)CC[C@@]2(C)[C@@H]1C/C=C1/C(=O)OCC1O (some centres not stated) | – | -21.4% (inactive) |
| CC(OC1OCCN(Cc2n[nH]c(=O)[nH]2)C1c1ccc(F)cc1)c1cc(C(F)(F)F)cc(C(F)(F)F)c1 (configuration not stated) | – | -31% (inactive) |

System: Tov-21-G
Experiment: as above
Settings: Gynecologic cancer cell panel viability, ATPlite luminescence, 48 h; series mostly up to 57.5 µM; activity change, negative = cytotoxicity: at the top concentration
Outline: as §1

| Compound | activity change, negative = cytotoxicity | Potency |
| --- | --- | --- |
| CCN(CC)CCCCCCNc1cc(OC)cc2c(C)ccnc12 | -5.23% (inactive) | – |
| C[C@@H]1C[C@H](C)CN(CCC(=O)Nc2ccc(Br)cc2)C1 | -0.12% (inactive) | – |
| COc1ccc(-c2cc3onc(-c4ccncc4)c3c(=O)n2C)cc1 | -14.2% (inactive) | – |
| COc1cc(O)c2c(c1)C1OC1C[C@H](O)[C@H](O)C(=O)/C=C\C[C@H](C)OC2=O (some centres not stated) | – | 17.8 µM (active) |
| C=C[C@@]1(C)CCC2C(=CCC3[C@]2(C)CCC[C@@]3(C)C(=O)O)C1 (some centres not stated) | -16.2% (inactive) | – |
| Cc1[nH]c(/C=C2\C(=O)Nc3ccc(S(=O)(=O)N(C)c4cccc(Cl)c4)cc32)c(C)c1C(=O)N1CCN(C)CC1 | -18.2% (inactive) | – |
| C=C(C)C(=O)OC1CC2(C)OC(=CC2=O)C(=C)CC2OC(=O)C(=C)C12 (configuration not stated) | – | 4.47 µM (active) |
| CC(OC1OCCN(Cc2n[nH]c(=O)[nH]2)C1c1ccc(F)cc1)c1cc(C(F)(F)F)cc(C(F)(F)F)c1 (configuration not stated) | -3.74% (inactive) | – |
